Values joined by “and” are separate entries in the source; they are usually repeats but may differ in a detail not shown here. Identical values can stand only once. The whole screen tested about 290,000 compounds, of which about 230 (0.079%) were called active. No stated cut-off is given here; in the data, active means inhibition above about 40%; inactive means the rest. The entries come from a sample that favours actives as a whole. The source holds several records for some structures; these can differ, active in one and inactive in another.

For this assay, the target named is Cyclic GMP-AMP synthase (Homo sapiens) (UniProt Q8N884). Nature of the assay: Biochemical Kinase-Glo luminescence primary assay, human cyclic GMP-AMP synthase inhibition (AID 1259398).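 Further: 0% = vehicle reaction and 100% = reaction without DNA for no activity.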 As to conditions: recombinant h-cGAS, ATP depletion, at 12.5 µM, stronger effect = higher value. On the technique in general: Kinase-Glo measures the ATP left after a reaction by luminescence.
Cyclic GMP-AMP synthase (Homo sapiens), sequence (Q8N884 whole entry, looked up): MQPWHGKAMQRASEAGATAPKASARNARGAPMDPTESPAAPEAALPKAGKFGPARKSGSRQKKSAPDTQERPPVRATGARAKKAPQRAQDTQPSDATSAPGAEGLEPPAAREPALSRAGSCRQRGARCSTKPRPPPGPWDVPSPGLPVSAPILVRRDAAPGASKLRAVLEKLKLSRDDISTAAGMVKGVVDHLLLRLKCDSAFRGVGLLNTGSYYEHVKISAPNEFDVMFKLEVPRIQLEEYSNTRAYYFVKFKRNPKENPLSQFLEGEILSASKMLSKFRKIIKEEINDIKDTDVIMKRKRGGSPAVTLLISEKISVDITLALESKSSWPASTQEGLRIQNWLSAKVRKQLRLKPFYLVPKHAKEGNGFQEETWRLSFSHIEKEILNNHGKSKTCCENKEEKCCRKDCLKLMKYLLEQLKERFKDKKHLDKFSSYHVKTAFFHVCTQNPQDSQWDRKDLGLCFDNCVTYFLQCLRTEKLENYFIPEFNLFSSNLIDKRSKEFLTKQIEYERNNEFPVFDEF
For orientation: inhibition means the relative decrease from the control value, in per cent. Consider `CCc1nnc(CNc2cc(Cl)ccc2F)n1C`, for which the inhibition was -5.8% (inactive).

For the compound `COc1cc2c(cc1OC)C(C(C)NS(=O)(=O)c1ccccc1)N(Cc1ccccc1F)CC2` (stereo unspecified), the inhibition was -1.82% (inactive).

Consider `C=CCN(Cc1ccccc1OC)C(=O)c1ccc(NC(C)=O)cc1`, for which the inhibition was 0.115% (inactive).

In the case of `CC(=O)N(c1ccccc1)C1C=C(Nc2ccccc2)C(=O)C1` (stereo unspecified), the inhibition was -10.4% (inactive).

Regarding `COCCNC(=O)Cn1nc2c(c1NC(=O)Cc1ccc(F)cc1)CSC2`, the inhibition was -6.17% (inactive).

`Cc1ccc(C)c(C(C)NC(=O)c2ccccc2-c2nn[nH]n2)c1` (stereo unspecified): the inhibition was -2.34% (inactive).

Regarding `O=C(NCCc1ccco1)c1ccc2c(c1)OCO2`, the inhibition is 1.62% (inactive).

In the case of `COCCNC(=O)Cn1nc2c(c1NC(=O)c1cc(OC)cc(OC)c1)CSC2`, the inhibition was -4.38% (inactive).

Turning to `CC(=O)Nc1ccccc1N1C(=O)c2ccc(-c3nc4ccccc4c(=O)o3)cc2C1=O`, the inhibition was 0.929% (inactive).

With `CS(=O)(=O)N1CCCC(NCc2ccc(-c3ccc(C(F)(F)F)cc3)o2)C1` (stereo unspecified), the inhibition is -7.61% (inactive).

As to `CCc1ccc(C2C(C#N)C(=N)SC(=N)C2C#N)cc1` (stereo unspecified), the inhibition is -0.735% (inactive).

For the compound `Oc1c(Cl)cc(Cl)c(Cl)c1Cc1c(O)c(Cl)cc(Cl)c1Cl`, the inhibition is 84.9% (active) and 0.133% (inactive).

Turning to `CC[N+](C)(CC)CCC[n+]1c(-c2ccccc2)c2cc(N)ccc2c2ccc(N)cc21`, the inhibition is 57.3% (active).

Consider `Cc1csc(=O)n1CCC(=O)Nc1ccc(S(=O)(=O)N(C)C(C)C)cc1`, for which the inhibition was 7.25% (inactive).

Regarding `O=C(c1cnc(-c2ccncc2)nc1)N1CCOC(CCCc2ccccc2)C1` (stereo unspecified), the inhibition is -8.45% (inactive).

As for `CS(=O)(=O)c1ccc(-c2ccc(NS(=O)(=O)c3cccs3)cc2)nn1`, the inhibition was -9.35% (inactive).

On to `CCOC(=O)c1sc(NC(=O)CCCl)c(C(=O)OCC)c1C`, for which the inhibition is -5.41% (inactive).

For the compound `CCn1ncc(C(=O)N2CC[C@@H]3CN(S(C)(=O)=O)[C@@H]3C2)c1C`, the inhibition is -7.55% (inactive).

For `CN1CCN(Cc2cc(F)ccc2-n2cccn2)CC1CCO` (stereo unspecified), the inhibition is -8.61% (inactive).

With `OC(COCc1ccco1)CN(Cc1ccccc1)C1CC1` (stereo unspecified), the inhibition was 1.45% (inactive).

Take `O=C(O)c1cc(-c2ccco2)nn1-c1ccccc1Cl`: the inhibition is -7.88% (inactive).

Turning to `CCCCCN(CC(=O)N(CCCC)Cc1cccn1Cc1ccc(Br)cc1)C(=O)c1ccc2c(c1)OCO2`, the inhibition was -1.37% (inactive).

As to `O=C(Nc1nnc(-c2ccc(Cl)cc2)s1)C1CCCN1S(=O)(=O)c1ccc(F)cc1` (stereo unspecified), the inhibition was -2.72% (inactive).

Consider `Cc1nn(C)c(C)c1CN(C(=O)C1CC(=O)N(CC(C)C)C1)C1CC1` (stereo unspecified), for which the inhibition is -3.8% (inactive).

Turning to `COc1nc(C)cc(C)c1CNC(=O)C(=O)N1CCc2ccccc21`, the inhibition is 4.25% (inactive).

Consider `COc1ccc(NS(=O)(=O)c2cc(C(=O)Nc3ccc(C)cc3)ccc2C)cc1`, for which the inhibition is -2.65% (inactive).

Take `Nc1cc(-c2cccc(Cl)c2)nn1-c1ccc(C(=O)N2CCOCC2)cc1`: the inhibition is -3.59% (inactive).

In the case of `Cc1c(C(=O)N2CCc3[nH]nc(-c4ccccc4)c3C2)[nH]c2c(F)cccc12`, the inhibition was -6.74% (inactive).

On to `Cc1sc2ncn(CC(=O)O)c(=O)c2c1C`, for which the inhibition was -2.86% (inactive).

In the case of `COc1cccc(-c2nn(Cc3ccccc3)c(=O)c3nc(C)sc23)c1`, the inhibition is -0.0493% (inactive).

For `O=C(NC(Cc1ccccc1)C(=O)Nc1nnc(-c2cccc(Cl)c2)s1)c1cccc(C(F)(F)F)c1` (stereo unspecified), the inhibition is -8.87% (inactive).

Regarding `O=C(NC1CCN(c2ccccc2C(=O)NCc2cccc(C(F)(F)F)c2)CC1)c1ccccc1F`, the inhibition was -3.47% (inactive).

`Nc1cc(-c2cccc(C(F)(F)F)c2)nn1-c1ccc(C(=O)NCc2ccc3c(c2)OCO3)cc1`: the inhibition is -5.72% (inactive).

As for `COCCCN(CC(=O)N(Cc1ccc2c(c1)OCO2)Cc1cccs1)C(=O)C1C[C@H]1c1ccccc1` (stereo partly specified), the inhibition was -8.64% (inactive).

Consider `C(=C\c1ccccc1)/CSc1nnc2c(n1)[nH]c1ccccc12`, for which the inhibition is -6.1% (inactive).

Consider `CC1c2ccsc2CCN1C(=O)Cc1csc(-c2ccsc2)n1` (stereo unspecified), for which the inhibition was -10.7% (inactive).

Turning to `Cc1nn(C)c2ncc(C(=O)NCCn3cnnc3C(C)C)cc12`, the inhibition was 1.28% (inactive).

Regarding `Cc1cccc(C2SCC(=O)N2CC(=O)NCc2ccncc2)c1` (stereo unspecified), the inhibition was -4.08% (inactive).

Turning to `COCc1nnc2sc(Cc3ccc4c(c3)CCCC4)nn12`, the inhibition was 45.2% (active).

As for `CC(=O)CC1C(CC(=O)O)C1(C)C` (stereo unspecified), the inhibition is -5.25% (inactive).

Regarding `C=CCNc1ccccc1C(=O)N1[C@@H]2CC[C@H]1CC(O)C2` (stereo partly specified), the inhibition is -2.12% (inactive).

With `O=C(OCC(=O)N1CCCC1c1ccc(Cl)c(Cl)c1)C1CCOC1` (stereo unspecified), the inhibition is -2.27% (inactive).

For `Cc1noc(C)c1S(=O)(=O)N1CCCC1c1ccccn1` (stereo unspecified), the inhibition is -4.73% (inactive).

On to `Fc1cc(F)cc(-c2cncc(COc3ccc(F)cc3F)c2)c1`, for which the inhibition was 1.15% (inactive).

Regarding `O=C(Nc1ccc(F)cc1)c1csc(CSc2nnc(Cc3ccccc3)n2-c2cccc(Cl)c2)n1`, the inhibition is 5.96% (inactive).

As for `Cc1ccc(-c2cc(C(=O)O)[nH]n2)c(C)c1`, the inhibition was -5.69% (inactive).

Take `CC(C)C(=O)N1CCC1(C)C(=O)Nc1ccccn1` (stereo unspecified): the inhibition is -6.44% (inactive).

As to `Cc1cc(=O)n(-c2ccc(S(=O)(=O)O)cc2C)[nH]1`, the inhibition was -8.43% (inactive).

Turning to `COc1ccc(-c2nnc(SCC(=O)N/N=C\c3ccccn3)n2-c2ccccc2)cc1OC`, the inhibition was 1.79% (inactive).

For `CC(C)CN(CC(C)C)C(=O)c1cccnc1Nc1cccc(C(F)(F)F)c1`, the inhibition is -2.78% (inactive).

In the case of `Cc1ccc(NC(=O)C2C(C=C(Cl)Cl)C2(C)C)cc1` (stereo unspecified), the inhibition is -4.28% (inactive).

For the compound `Cc1ncc(CN(C)CC2CCN(c3ccccc3)C2)[nH]1` (stereo unspecified), the inhibition was -4.21% (inactive).

Consider `Cc1ccccc1N(CCCN1C(=O)c2cccc3cccc(c23)C1=O)C(=O)c1ccc([N+](=O)[O-])cc1`, for which the inhibition was -1.77% (inactive).

For the compound `Cc1ccc(CSc2nc(=O)n(CCO)c3c2CCC3)cc1`, the inhibition was -6.25% (inactive).

With `CCc1nc2ccc(C(=O)NCCNC(C)=O)cn2c1N(CC)Cc1cccc(Br)c1`, the inhibition is -6.29% (inactive).

`COc1ccc(-n2nnnc2SCCC#N)cc1`: the inhibition was -7.16% (inactive).

The record behind these values is PubChem BioAssay AID1259398 (Fisher Drug Discovery Resource Center, 2018).
